Common to all, as to parameters: scale not given: direction of the effect not stated beside the values
The target in assay [1] is Protein translocase subunit SecA (Escherichia coli (strain K12)) (UniProt P10408). Description: Assay to Identify E. coli SecA ATPase Inhibitors. The format is functional. Particulars: 30 µM.
Assay [2] addresses T1, Ubiquitin-activating enzyme e1, putative (Leishmania donovani (strain BPK282A1)) (UniProt E9BSI1).
T1 sequence (whole entry): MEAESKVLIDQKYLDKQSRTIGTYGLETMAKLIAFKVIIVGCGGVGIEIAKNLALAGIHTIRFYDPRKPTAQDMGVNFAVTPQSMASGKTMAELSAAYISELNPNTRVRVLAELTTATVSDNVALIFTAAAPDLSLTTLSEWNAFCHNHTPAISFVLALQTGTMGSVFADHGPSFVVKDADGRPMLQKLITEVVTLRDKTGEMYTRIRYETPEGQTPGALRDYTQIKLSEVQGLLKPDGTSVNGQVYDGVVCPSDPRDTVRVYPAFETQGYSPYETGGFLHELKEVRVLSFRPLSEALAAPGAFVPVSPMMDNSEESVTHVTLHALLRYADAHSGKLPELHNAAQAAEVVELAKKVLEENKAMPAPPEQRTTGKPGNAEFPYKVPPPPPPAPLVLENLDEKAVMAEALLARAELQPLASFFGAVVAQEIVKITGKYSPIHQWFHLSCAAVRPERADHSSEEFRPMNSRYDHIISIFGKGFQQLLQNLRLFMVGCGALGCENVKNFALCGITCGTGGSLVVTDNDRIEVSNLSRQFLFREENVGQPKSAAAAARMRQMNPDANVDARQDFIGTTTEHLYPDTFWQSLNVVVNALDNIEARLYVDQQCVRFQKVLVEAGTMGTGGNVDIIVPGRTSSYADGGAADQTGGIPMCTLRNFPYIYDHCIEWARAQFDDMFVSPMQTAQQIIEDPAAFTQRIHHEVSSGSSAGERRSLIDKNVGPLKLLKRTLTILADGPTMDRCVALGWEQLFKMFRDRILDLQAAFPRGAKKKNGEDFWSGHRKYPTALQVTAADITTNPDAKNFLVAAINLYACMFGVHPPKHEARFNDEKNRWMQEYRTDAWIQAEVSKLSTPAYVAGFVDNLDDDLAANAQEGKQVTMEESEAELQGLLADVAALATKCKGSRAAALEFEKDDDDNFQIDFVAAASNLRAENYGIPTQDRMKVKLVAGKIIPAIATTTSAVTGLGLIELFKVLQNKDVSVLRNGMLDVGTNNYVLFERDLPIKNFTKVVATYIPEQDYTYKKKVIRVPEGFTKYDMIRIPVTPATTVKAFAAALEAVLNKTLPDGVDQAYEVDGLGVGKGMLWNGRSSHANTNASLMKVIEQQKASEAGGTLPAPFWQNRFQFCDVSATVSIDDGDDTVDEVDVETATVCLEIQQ
Nature of the assay: Leishmania donovani Ubiquitin Activating Enzyme (LdE1). Format: functional. Particulars: 30 µM.

Assay [3] addresses Sialic acid-binding Ig-like lectin 9 (Homo sapiens) (UniProt Q9Y336). Description: Hs-Siglec9 ALPHAscreen SOP 20170721. As to conditions: 10 µM.
Assay [4] has as its system Trypanosoma cruzi. Description: Trypanosoma cruzi phosphomannomutase and mannose-1-phosphate guanylyltransferase assay. The format is functional. Particulars: 10 µM.
The target of assay [5] is T2, Arginase-2, mitochondrial (Homo sapiens) (UniProt P78540).
T2 sequence (whole entry): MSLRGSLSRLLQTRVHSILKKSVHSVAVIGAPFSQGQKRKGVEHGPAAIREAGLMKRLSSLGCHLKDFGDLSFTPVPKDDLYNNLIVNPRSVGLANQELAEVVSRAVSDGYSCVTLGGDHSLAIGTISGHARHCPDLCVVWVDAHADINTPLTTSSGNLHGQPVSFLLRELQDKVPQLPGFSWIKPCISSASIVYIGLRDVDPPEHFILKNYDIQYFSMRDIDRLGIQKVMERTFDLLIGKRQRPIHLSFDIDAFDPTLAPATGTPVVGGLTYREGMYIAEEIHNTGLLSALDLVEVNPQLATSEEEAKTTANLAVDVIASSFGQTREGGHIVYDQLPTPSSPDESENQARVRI
Nature of the assay: in vitro enzyme assay to detect the production of urea directly proportional to the activity of Arginase II. Further: in the data most compounds retested in dose-response had high values. The format is functional. Particulars: 33.3 µM.

Assay [6] has as its target T3, Proteasome subunit beta (Trypanosoma cruzi) (UniProt O96673).
T3 sequence (whole entry): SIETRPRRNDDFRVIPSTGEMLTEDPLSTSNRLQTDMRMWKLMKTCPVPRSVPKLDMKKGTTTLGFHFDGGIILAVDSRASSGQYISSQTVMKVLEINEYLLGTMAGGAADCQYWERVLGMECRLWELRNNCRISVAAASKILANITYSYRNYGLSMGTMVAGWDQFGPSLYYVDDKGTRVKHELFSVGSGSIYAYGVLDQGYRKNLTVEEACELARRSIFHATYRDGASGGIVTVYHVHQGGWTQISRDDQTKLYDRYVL
Nature of the assay: Trypanosoma cruzi proteasome chymotrypsin-like activity (TcProtChymo) assay. Further: in the data most compounds retested in dose-response had high values. As to conditions: 9.37 µM. Format: functional.

The species named for assay [7] is Homo sapiens. Nature of the assay: To identify inhibition of the IFN signalling (Jak-Stat) pathway via expression of an eGFP reporter gene under the control of an IFN-stimulated response element (ISRE) containing MxA promoter. The format is functional. As to conditions: 30 µM.
The target of assay [8] is T4, Tyrosyl-tRNA synthetase, putative (Trypanosoma cruzi (strain CL Brener)) (UniProt Q4DSP6).
T4 sequence (whole entry): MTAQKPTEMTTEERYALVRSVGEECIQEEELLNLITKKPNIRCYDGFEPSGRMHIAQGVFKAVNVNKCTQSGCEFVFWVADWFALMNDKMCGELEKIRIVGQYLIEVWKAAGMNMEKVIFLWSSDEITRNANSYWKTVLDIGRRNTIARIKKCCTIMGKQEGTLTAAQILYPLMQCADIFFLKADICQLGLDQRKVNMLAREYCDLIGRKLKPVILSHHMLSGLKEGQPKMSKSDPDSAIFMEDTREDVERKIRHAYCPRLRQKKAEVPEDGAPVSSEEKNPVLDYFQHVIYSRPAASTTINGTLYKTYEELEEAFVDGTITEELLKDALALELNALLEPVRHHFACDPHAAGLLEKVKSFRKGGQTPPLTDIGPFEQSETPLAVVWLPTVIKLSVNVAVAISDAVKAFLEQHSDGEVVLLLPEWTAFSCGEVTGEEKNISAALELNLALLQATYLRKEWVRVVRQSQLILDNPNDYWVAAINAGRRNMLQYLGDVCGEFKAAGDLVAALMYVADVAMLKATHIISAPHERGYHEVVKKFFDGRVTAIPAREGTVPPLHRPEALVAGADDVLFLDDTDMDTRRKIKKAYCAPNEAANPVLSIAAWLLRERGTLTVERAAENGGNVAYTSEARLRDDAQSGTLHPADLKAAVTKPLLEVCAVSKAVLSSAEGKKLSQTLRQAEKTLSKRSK
Description: Trypanosoma cruzi tyrosyl tRNA synthetase (TcYRS) _High Tyrosine SOP. Further: in the data most compounds retested in dose-response had high values. Format: functional. Particulars: 30 µM.

In assay [9] the target is T4, Tyrosyl-tRNA synthetase, putative (Trypanosoma cruzi (strain CL Brener)). Nature of the assay: Trypanosoma cruzi tyrosyl tRNA synthetase (TcYRS) SOP. The format is functional. Particulars: 30 µM.
Assay [10] concerns the target Chromo domain-containing protein 1 (Saccharomyces cerevisiae (strain ATCC 204508 / S288c) (Baker's yeast)) (UniProt P32657). Nature of the assay: ScCHD-1 Enzyme Inhibition Assay. Further: in the data most compounds retested in dose-response had high values. The format is functional. Particulars: 30 µM.

For some assays here: Measured potencies and affinities stand elsewhere.

Sialic acid-binding Ig-like lectin 9 (Homo sapiens), sequence (Q9Y336 whole entry): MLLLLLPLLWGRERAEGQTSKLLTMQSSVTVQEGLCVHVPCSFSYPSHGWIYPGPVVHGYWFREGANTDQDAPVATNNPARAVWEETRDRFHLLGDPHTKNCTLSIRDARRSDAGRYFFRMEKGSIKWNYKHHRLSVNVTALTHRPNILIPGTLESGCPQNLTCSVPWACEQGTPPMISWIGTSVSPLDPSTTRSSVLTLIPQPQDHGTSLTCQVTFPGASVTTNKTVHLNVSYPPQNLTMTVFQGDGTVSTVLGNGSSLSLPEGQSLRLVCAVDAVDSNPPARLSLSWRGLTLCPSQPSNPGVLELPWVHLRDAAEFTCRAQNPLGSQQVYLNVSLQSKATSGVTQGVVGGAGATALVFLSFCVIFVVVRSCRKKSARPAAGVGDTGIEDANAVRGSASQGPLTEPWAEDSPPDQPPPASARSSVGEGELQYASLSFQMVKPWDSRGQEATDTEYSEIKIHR
Protein translocase subunit SecA (Escherichia coli (strain K12)), sequence (P10408 whole entry): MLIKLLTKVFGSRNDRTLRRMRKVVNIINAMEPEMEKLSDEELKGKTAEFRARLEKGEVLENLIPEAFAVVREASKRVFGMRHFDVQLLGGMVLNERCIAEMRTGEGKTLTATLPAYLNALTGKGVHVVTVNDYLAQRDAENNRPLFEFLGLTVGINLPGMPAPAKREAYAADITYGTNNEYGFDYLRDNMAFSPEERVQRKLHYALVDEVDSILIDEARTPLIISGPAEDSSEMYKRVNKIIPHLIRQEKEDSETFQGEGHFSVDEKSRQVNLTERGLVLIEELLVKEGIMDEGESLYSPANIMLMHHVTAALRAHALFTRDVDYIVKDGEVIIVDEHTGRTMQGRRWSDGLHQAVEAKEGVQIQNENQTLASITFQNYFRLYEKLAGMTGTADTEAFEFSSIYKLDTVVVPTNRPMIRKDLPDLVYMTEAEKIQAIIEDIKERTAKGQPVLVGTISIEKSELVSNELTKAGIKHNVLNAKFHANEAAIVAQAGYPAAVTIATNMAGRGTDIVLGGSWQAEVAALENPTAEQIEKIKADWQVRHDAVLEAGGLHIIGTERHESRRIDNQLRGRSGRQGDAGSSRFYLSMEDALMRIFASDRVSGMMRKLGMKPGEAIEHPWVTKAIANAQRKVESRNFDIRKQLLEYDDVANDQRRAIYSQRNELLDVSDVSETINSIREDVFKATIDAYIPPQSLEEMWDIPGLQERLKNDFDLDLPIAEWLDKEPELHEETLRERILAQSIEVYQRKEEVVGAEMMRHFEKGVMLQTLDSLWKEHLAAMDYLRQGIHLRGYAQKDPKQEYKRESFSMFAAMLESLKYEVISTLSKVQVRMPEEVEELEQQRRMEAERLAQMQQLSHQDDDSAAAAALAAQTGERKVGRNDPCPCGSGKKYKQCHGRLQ
Chromo domain-containing protein 1 (Saccharomyces cerevisiae (strain ATCC 204508 / S288c) (Baker's yeast)), sequence (P32657 whole entry, the tested form may be a part): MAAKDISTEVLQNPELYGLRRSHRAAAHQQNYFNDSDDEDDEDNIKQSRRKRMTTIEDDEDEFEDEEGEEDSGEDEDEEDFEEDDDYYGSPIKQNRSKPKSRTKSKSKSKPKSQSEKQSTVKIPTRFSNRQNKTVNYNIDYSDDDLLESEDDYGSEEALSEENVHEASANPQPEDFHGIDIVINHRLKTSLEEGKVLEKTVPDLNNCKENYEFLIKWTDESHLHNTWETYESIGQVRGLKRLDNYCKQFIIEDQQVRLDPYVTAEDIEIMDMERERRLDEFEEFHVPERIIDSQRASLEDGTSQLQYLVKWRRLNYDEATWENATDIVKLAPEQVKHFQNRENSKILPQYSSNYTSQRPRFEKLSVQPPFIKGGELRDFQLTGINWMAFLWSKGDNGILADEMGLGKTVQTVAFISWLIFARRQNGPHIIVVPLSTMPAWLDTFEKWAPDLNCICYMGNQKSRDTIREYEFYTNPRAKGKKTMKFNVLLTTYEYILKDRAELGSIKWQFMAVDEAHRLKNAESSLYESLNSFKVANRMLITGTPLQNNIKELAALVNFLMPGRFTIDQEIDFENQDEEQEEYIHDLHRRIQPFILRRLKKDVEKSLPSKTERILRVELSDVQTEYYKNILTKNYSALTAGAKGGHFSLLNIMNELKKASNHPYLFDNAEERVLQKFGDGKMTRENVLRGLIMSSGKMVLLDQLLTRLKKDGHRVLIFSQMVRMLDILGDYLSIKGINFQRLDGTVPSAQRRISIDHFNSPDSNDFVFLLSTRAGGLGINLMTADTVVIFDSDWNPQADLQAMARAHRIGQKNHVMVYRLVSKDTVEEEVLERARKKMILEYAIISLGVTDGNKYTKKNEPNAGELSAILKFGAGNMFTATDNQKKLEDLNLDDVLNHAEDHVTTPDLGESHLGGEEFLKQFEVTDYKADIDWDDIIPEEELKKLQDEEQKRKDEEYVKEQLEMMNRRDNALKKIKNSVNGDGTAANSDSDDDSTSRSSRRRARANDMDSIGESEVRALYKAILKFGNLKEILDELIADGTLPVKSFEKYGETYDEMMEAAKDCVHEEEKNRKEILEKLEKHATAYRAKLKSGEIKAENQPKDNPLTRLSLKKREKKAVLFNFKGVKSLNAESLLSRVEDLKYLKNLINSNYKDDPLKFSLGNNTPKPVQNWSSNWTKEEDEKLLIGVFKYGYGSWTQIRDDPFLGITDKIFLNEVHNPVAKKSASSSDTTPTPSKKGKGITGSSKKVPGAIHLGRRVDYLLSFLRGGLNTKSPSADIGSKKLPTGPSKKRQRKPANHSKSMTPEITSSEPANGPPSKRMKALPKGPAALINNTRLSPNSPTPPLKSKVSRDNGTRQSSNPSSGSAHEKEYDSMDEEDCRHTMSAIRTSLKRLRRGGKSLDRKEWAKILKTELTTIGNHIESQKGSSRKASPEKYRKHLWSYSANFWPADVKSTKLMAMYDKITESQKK

In the case of `O=c1cc(Cn2cncn2)nc2n1CCCN(CC1CC1)C2`, the Percent Effect in [1] is -4.98%; in [2] it was 11.7%; in [3] it was -1.33%; in assay [4] it was 1.27%; in [5] it was -1.22%; in assay [6] it was 9.09%. The Percent Effect was -6.93% in assay [7], 3.68% in assay [8], 5.13% in assay [9] and -4.01% in [10].

`Cc1[nH]nc(CCC(=O)N2CCCC(OCc3cccnc3)C2)c1C` (stereo not given): the Percent Effect in assay [1] is -5.06%; in assay [2], 10.8%; in [3] it was 4.22%; in assay [4], 0.679%; in assay [5], -0.35%; in assay [6] it was 2.91%. Also, the Percent Effect in assay [7] was 27.8%; in [8], 6.92%; in [9], 17.1%; in [10] it was -1.03%.

On to `O=C(NCCO)c1ccn(-c2ccc3ccccn23)n1`, for which the Percent Effect in assay [1] is -3.79%; in assay [2] it was -32.5%; in [3] it was -8.91%; in assay [4], 3.99%; in assay [5], -8.5%; in [6], 19.1%. In addition, the Percent Effect in [7] was 7.26%; in [8], 11.1%; in assay [9] it was -2.56%; in assay [10], -0.759%.

In the case of `CCOCC1CC2(CCN(Cc3ccccn3)CC2)CO1` (stereo not given), the Percent Effect in [1] was -9.03%; in [2], 1.3%; in [3] it was 1.88%; in assay [4] it was 0.292%; in assay [5] it was -2.83%; in assay [6], 11.7%. For the same compound, the Percent Effect was -4.94% in [7], 2.63% in assay [8], 5.13% in assay [9] and 16.1% in assay [10].

On to `COC(=O)CC(c1ccccc1)c1oc(C)cc(=O)c1O` (stereo not given), for which the Percent Effect is -10.4% in [1]; 0% in [2]; 4.84% in assay [3]; -5.33% in [4]; -1.75% in [5]; 1.71% in [6]. In addition, the Percent Effect in [7] is 6.47%; in [8] it was 1.6%; in assay [9], 0%; in assay [10], -1.53%.

Consider `c1cnnc(N2CCCC2CNCc2ccsc2)c1` (stereo not given), for which the Percent Effect is -2.09% in assay [1]; -5.13% in assay [2]; -6.52% in assay [3]; 10.1% in [4]; 4.1% in assay [5]; -8.45% in [6]. The Percent Effect in assay [7] is 15.3%; in assay [8] it was -0.478%; in assay [9], 6.02%; in [10], -2.21%.

As to `Cc1cc(CN(C)C(=O)c2ccnc(N(C)C)c2)no1`, the Percent Effect in assay [1] is -2.33%; in assay [2], 8%; in [3], 1.08%; in [4], -5.82%; in assay [5], 2.22%; in assay [6] it was 4.67%. In addition, the Percent Effect was 9.46% in assay [7], 3.68% in [8], 10.3% in [9] and -13.6% in assay [10].

For `Cc1cc(OCC(=O)N2CCCC(c3ccn[nH]3)C2)no1` (stereo not given), the Percent Effect in [1] is -3.04%; in assay [2] it was 5.33%; in [3], 5.5%; in [4], -5.62%; in [5], 3.55%; in assay [6], 6.36%. The Percent Effect in [7] was 3.56%; in [8], 3.68%; in assay [9] it was 7.69%; in assay [10], -8.42%.

With `CC(=O)N1N=C(c2ccccc2)OC1C(=O)NCCc1cccc(Cl)c1` (stereo not given), the Percent Effect is 4.91% in [1]; 6.67% in assay [2]; -6.99% in assay [3]; -2.56% in [4]; 2.65% in [5]; 8.05% in assay [6]. For the same compound, the Percent Effect in assay [7] was 8.59%; in assay [8], 0%; in assay [9], 10%; in assay [10], -24.5%.

As to `CC(C)CN1CCC2(CCN(Cc3ccsc3)CC2)C1=O`, the Percent Effect was -2.7% in assay [1]; 11.7% in assay [2]; 1.92% in assay [3]; 0.938% in assay [4]; 0.913% in [5]; 6.78% in assay [6]. Also, the Percent Effect in assay [7] is -29.8%; in assay [8] it was 8.7%; in assay [9] it was 12.5%; in [10], 1.04%.

With `CCCc1n[nH]cc1C(=O)N1CCC(c2nccn2CCOC)CC1`, the Percent Effect in assay [1] is -7.31%; in assay [2] it was 16.2%; in assay [3] it was 21.9%; in [4], 8.44%; in assay [5], 20.6%; in assay [6], 7.19%. Moreover, the Percent Effect in assay [7] amounted to 11%; in [8] it was 5.85%; in assay [9], 12.2%; in assay [10], 20.9%.

The values are drawn from ChEMBL document CHEMBL3988442, “University of Dundee, Small-Polar-MMV Screening Library” (2021).
